The text below walks through data of PubChem BioAssay AID624168 (Sanford-Burnham Center for Chemical Genomics, 2012).

Out of some 360,000 compounds screened, about 800 (0.22%) were called active.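 The calls were made as follows: active = activation of at least 8% versus controls, or a plate z-score of at least 8; inactive = the rest.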 This excerpt belongs to a sample that is enriched for actives.

The nature of this assay: activators of alpha-DG glycosylation, primary screen, uHTS, Pro5-aDG cells, AlphaScreen (AID 624168).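 Also: Pro5 are CHO cells carrying HIG-tagged alpha-DG that lacks glycosylation.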 As to conditions: alpha-DG glycosylation AlphaScreen (IIH6), at 10 µM, stronger effect = higher value, 0% Pro5, 100% B10-LARGE cell signal. On the technique in general: In Alpha technology, singlet oxygen from a donor bead excites a nearby acceptor bead.
As for `O=C(/C(=N\O)n1cncn1)c1ccc(Br)cc1Br`, the activation is 0.2% (inactive).
The result for `CC(C)[C@@H](C(=O)O)N(Cc1cccc(CN([C@H](C(=O)O)C(C)C)S(C)(=O)=O)c1)S(C)(=O)=O` reads -0.1% (inactive).
The result for `Cc1ccc(CSc2ccc(S(=O)(=O)N3CCCCC3)cn2)cc1` reads 0.2% (inactive); that for `CC(C)C(=O)NCC(c1cccs1)S(=O)(=O)c1ccc(F)cc1` (stereo not given), 6.9% (active); that for `Nc1cccnc1Sc1ccccc1`, 0% (inactive).
For `O=C1CC(Cc2ccccc2)C(=O)N1c1ccc(Cl)cn1` (stereo not given) the value was -0.3% (inactive); for `O=C1OCCOC2CCCc3oc(-c4ccccc4)c1c32` (stereo not given), 0.5% (inactive).
Regarding `CN(Cc1ccccc1)CC(O)COc1ccc(CNCc2cc3ccccc3s2)cc1` (stereo not given), the activation was 4.3% (active).
For `COc1cc(C(=O)NCCOC(=O)c2cccc(N(C)C)c2)cc(OC)c1OC` the value was 0% (inactive).
For `C=CCOc1cccc(CNn2cn[nH]c2=S)c1` the value was 0% (inactive); for `Cc1nc(N)nc(Cl)c1CCC1OCCO1`, 0.5% (inactive).
As for `CC(=O)Oc1cccc(N2C(=O)C3CC=C(Cl)CC3C2=O)c1` (stereo not given), the activation is 2.9% (active).
The result for `COC(=O)c1ccc(C(=O)NC2CC(C)(C)Cc3c2cnn3-c2ccc(F)cc2)nc1` (stereo not given) reads 0% (inactive).
For `O=C(NCC1CCCCC1)NCC1CCCCC1` the value was -0.2% (inactive); for `CCNC(=O)NC(=O)C(C)OC(=O)c1cc(S(=O)(=O)N2CCCCCC2)ccc1OC` (stereo not given), 0% (inactive); for `O=C(Nc1cc(S(=O)(=O)Nc2ccc(Cl)cc2)ccc1O)c1ccc(F)cc1F`, 0.4% (inactive).
The result for `O=C(c1cccnc1)N(c1cc2sc(=O)oc2c2ccccc12)S(=O)(=O)c1ccccc1` reads 8.9% (active).
Turning to `Cc1cc(C)c2[nH]c(=O)c(CN(Cc3ccccc3)C(=S)NCCCN(C)C)cc2c1`, the activation was 8.7% (active).
The result for `Cc1ccsc1C(=O)NCCc1ccco1` reads -0.1% (inactive).
For `COc1c(C)cc(C(O)c2ncc(-c3cccc(C(F)(F)F)c3)[nH]2)cc1C` (stereo not given) the value was 0.3% (inactive).
For `O=C(NCC(=O)N(Cc1cccs1)C(C(=O)NC1CCCCC1)c1ccco1)c1cccs1` (stereo not given) the value was 0.5% (inactive); for `COc1ccccc1C(=O)C(O)c1ccccc1OC` (stereo not given), 0.1% (inactive); for `CCCCN(CC)C(=O)C1CCCN(S(=O)(=O)c2cccc3nsnc23)C1` (stereo not given), -0.1% (inactive).
In the case of `CC(=O)N/C(=C/c1ccc(OC(F)F)cc1)C(=O)O`, the activation is -0.4% (inactive).
The result for `COC(=O)C(Cc1c[nH]c2ccccc12)NC(=O)CCNC(=O)c1ccco1` (stereo not given) reads 0.2% (inactive); that for `O=S(=O)(N1CCCCC1)N1CCNCC1`, 0% (inactive); that for `CC(C)Nc1ncnc2c1ncn2[C@H]1CN(Cc2ccncc2)C[C@@H](CO)O1`, 0.2% (inactive).
Regarding `CC1(C)CC(=O)C=C(NC2CC(C)(C)NC(C)(C)C2)C1`, the activation is -0.2% (inactive).
The result for `O=C(COc1cccc(Cl)c1)NCc1ccccc1` reads 0.1% (inactive); that for `Cc1cccc(C)c1NC(=O)N1CC=C(n2c(=O)[nH]c3ccccc32)CC1`, 0.1% (inactive).
For `O=c1ccc2cc(S(=O)(=O)N3CCN(c4ccccc4)CC3)ccc2o1` the value was 8.4% (active); for `Cc1nn(Cc2ccc(Cl)cc2)c(Cl)c1/C=N/NC(=O)CNc1ccccc1F`, 0.9% (inactive).
Turning to `CN(CC(=O)Nc1cccc(F)c1)C(=O)C1=COCCO1`, the activation was 0.1% (inactive).
The result for `CN(C)CCCNC(=O)/C=C/c1ccc(OCc2c(F)cccc2Cl)cc1` reads 13.4% (active); that for `O=C(Cc1ccc(S(=O)(=O)N2CCOCC2)s1)N1CCN(c2ccc(C(F)(F)F)cc2[N+](=O)[O-])CC1`, 0.7% (inactive); that for `COc1ccc(NC(=O)CSc2nnc(-c3ccccc3F)n2C2CC2)cc1S(N)(=O)=O`, 6.3% (active).
The result for `Cc1cc(C)c(C#N)c(SCC(=O)NN2CC(=O)N(c3ccccc3F)CC2=O)n1` reads -0.2% (inactive); that for `O=C(NCc1ccc(F)cc1)C1CCN(C(=O)Nc2ccc(F)cc2)CC1`, -0.1% (inactive); that for `CC(NC(=O)c1cccc(S(=O)(=O)N2CCc3ccccc3C2)c1)c1ccco1` (stereo not given), 0.1% (inactive).
The result for `Cc1ccc(OCC(O)CN2CCN(CC(O)COc3ccc(C)cc3Cl)CC2)c(Cl)c1` (stereo not given) reads 3.9% (active); that for `COc1ccccc1N1CC(C(=O)Nc2nnc(SCC(=O)NCC3CCCO3)s2)CC1=O` (stereo not given), -0.1% (inactive); that for `Cc1ccc(-c2ccc(CN3C(C(C)C)C(=O)N(Cc4cn(CCC5OCCCO5)nn4)CCS3(=O)=O)cc2)cc1` (stereo not given), 0.4% (inactive).
As to `CCN(CC)C(=O)C1=C(C)N(Cc2ccc(OC)cc2)C(=O)C(CC(=O)NCc2ccco2)C1` (stereo not given), the activation is -0.1% (inactive).
The result for `COCCCC1CCN(C(=O)C2CCC(=O)N(C3CCCCCC3)C2)CC1` (stereo not given) reads -0.3% (inactive); that for `O=C(Nc1nnc(S(=O)(=O)N2CCCCCC2)s1)c1cccc(Br)c1`, -0.2% (inactive); that for `COc1ccccc1OCCn1c(SCC(N)=O)nc2ccccc21`, 0% (inactive).
Consider `NC1=CC(=O)C(=O)c2cccnc21`, for which the activation is 4.9% (active).
For `CCn1c(SCc2cccc(C(=O)O)c2)nnc1-c1ccc(Cl)cc1` the value was 0% (inactive).
The result for `Cc1cc(C)c(S(=O)(=O)n2cc(C(C)C(N)C(=O)O)c3ccccc32)c(C)c1` (stereo not given) reads -0.2% (inactive); that for `CCOc1ccc(CCNC(=O)CCc2nnc3ccc(N4CCCC4)nn23)cc1OCC`, 0.3% (inactive); that for `Clc1ccc(-c2cc(-c3ccccn3)on2)c(Cl)c1`, 0.1% (inactive).
The result for `O=C1CC(c2cccc(Br)c2)C2=C(CCCC2=O)N1` (stereo not given) reads 0% (inactive).
Regarding `COc1ccccc1OCC(=O)Nc1c2c(nn1-c1ccc(F)cc1)CS(=O)(=O)C2`, the activation was -0.1% (inactive).
With `COc1ccc(C2c3[nH]c4ccccc4c3C[C@H]3C(=O)N(CC(C)C)CC(=O)N23)c(OC)c1` (stereo not given in full), the activation was 0.3% (inactive).
For `O=C(CCSCCc1ccccn1)Nc1nccs1` the value was -0.1% (inactive); for `COc1ccc(CC(=O)OC(C)C(=O)Nc2ccc(S(N)(=O)=O)cc2)cc1` (stereo not given), 0.1% (inactive); for `Cc1nn(-c2ccccc2)c2c1C(c1cccc([N+](=O)[O-])c1)N(c1ccccc1)C(=O)N2` (stereo not given), -0.2% (inactive).
The result for `O=C(Cn1c(=O)sc2ccccc21)Nc1ccc2c(c1)OCCO2` reads 0.4% (inactive).
For `CC(=O)N1CSCC1C(=O)O` (stereo not given) the value was 0.1% (inactive); for `Cc1ccsc1/C=N/NC(=O)Cc1cc(=O)[nH][nH]1`, -0.1% (inactive).
